Cycloheximide cs = affects cycloheximide protein synthesis inhibition readout, counter-screen; actives 12% (n = 300,000); max response, %; cell reporter, cycloheximide protein synthesis inhibition counterscreen; in the data active = max response mostly above about 13%, no sharp cut-off; inactive = mostly below about 14%; also: read at 38.3 µM for the half of the compounds with a filed dose
Shiga toxin inh = blocks Shiga toxin action in Vero cells; inhibition, % at 38.7 µM; Vero cells, Shiga toxin protein synthesis inhibition reporter; actives 9.2% (n = 290,000); in the data active = inhibition mostly above about 28%, no sharp cut-off; inactive = mostly below about 43%
Pf growth 48h = inhibits P. falciparum growth in the first generation, 48 h | P. falciparum luciferase growth in erythrocytes, 48 h | Potency, µM (highest dose often 28.7 µM), actives largely listed as inhibitors | actives 5.9% (n = 310,000) | AID 504832
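Luciferase-expressing parasites in RBCs, 2% Hct / 0.1% parasitemia final; RPMI 1640 + 0.5% Albumax; 37 C, 5% CO2, one generation; luminescence read-out, lower signal = inhibition.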
LmPK inh = LmPK (Leishmania mexicana) enzyme inhibition. actives 0.37% (n = 290,000). purified LmPK, Kinase-Glo ATP luminescence, 1 h. AID 1721. Potency, µM (highest dose often 57.5 µM), hits mostly inhibitors. Q27686
Target sequence (Q27686 whole entry, looked up): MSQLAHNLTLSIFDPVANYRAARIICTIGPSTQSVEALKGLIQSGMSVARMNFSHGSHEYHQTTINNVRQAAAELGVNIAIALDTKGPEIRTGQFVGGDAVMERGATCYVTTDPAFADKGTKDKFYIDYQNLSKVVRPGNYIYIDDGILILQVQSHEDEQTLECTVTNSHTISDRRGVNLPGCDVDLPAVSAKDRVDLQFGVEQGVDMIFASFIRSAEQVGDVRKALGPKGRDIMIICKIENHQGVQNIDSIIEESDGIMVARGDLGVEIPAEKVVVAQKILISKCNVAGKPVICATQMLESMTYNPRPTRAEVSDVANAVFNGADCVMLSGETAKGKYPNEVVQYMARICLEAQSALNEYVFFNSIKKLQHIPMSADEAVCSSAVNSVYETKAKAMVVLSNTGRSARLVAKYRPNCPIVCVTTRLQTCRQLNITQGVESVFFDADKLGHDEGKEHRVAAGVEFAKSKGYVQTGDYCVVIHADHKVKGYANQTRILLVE
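0.1 nM LmPK, 0.5 mM PEP, 0.1 mM ADP; 50 mM imidazole pH 7.2, 7 mM MgCl2, 50 mM KCl; 1 h RT. Kinase-Glo luminescence readout, normalized to no-enzyme (full inhibition) and uninhibited wells.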
Pf growth 96h = P. falciparum growth inhibition at 96 hours. P. falciparum luciferase reporter growth, 96 h. Potency, µM (titrated, usually from 28.7 µM), hits mostly inhibitors. actives 6.9% (n = 320,000)
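Readout is luminescence from an integrated firefly luciferase in P. falciparum. Red cells, 2% hematocrit and 0.05% parasitemia final, were cultured with compound through two parasite generations (96 hours) at 37 C, 5% CO2.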
A number is an active result; n = inactive; u = inconclusive; x = no result given. Hits are enriched below; roughly 22% of the tested compounds scored in any of these assays. Unless noted, calls follow the shape of the dose curve; as a rule, active = well fitted inhibition curve with a large enough effect; inconclusive = small, poorly fitted or top-dose-only effect, or another doubt; inactive = no such curve, though single readings can be large or run the other way.

SMILES	Cycloheximide cs	Shiga toxin inh	Pf growth 48h	LmPK inh	Pf growth 96h
N#C/C(=N\Nc1ccc(Cl)c(Cl)c1)C(=O)C1CC1	34.9	n	n	n	n
COc1ccc(CNCC(O)COc2ccc(C)cc2[N+](=O)[O-])cc1 (stereo not given)	35	69	u	n	n
O=C1/C(=C\c2ccc3ccccc3c2)CCCc2ccccc21	60	73	u	n	n
CC(C)(C)OC(=O)NCCCC[C@H](NC(=O)c1[nH]cnc1C(=O)Nc1ccc(CNC(=O)OC(C)(C)C)cc1)C(=O)OC(C)(C)C	n	n	3.29µM	n	3.29µM
CN(C)c1nnc(-c2ccc(Cl)cc2)o1	39	49	n	n	n
Cc1cccc(OCCCOc2cccc3cccnc23)c1C	21	n	u	n	n
N#Cc1cc(C(=O)c2ccccc2OCC(=O)Nc2ccccc2Cl)cn(C2CCCCC2)c1=O	n	n	u	n	u
COc1cccc(-c2nnc3n2N=C(c2ccccc2OC)CS3)c1	n	n	x	x	x
O=C1CC(Cc2ccc(Br)cc2)C(=O)N1c1ccccc1 (stereo not given)	n	n	n	n	u
N#Cc1ccc(OCC(=O)Nc2ccc3[nH]c(=O)[nH]c3c2)cc1	x	x	n	x	n
C/C(=N\NC(=O)c1cccc(Cl)c1)c1cccc(NC(=O)c2ccco2)c1	24	91	u	n	12µM
O=C(Cc1ccc([N+](=O)[O-])cc1)OCc1c(F)cccc1Cl	17	n	n	n	n
Cc1cc(-c2nnc(CCC(=O)NC(C)c3ccc(F)cc3)o2)no1 (stereo not given)	n	n	n	n	u
Nc1cc(C(=O)OCC(=O)NNC(=O)c2cccs2)ccc1Cl	x	x	n	x	n
O=C(NCC1CCCCC1)c1ccccc1[N+](=O)[O-]	n	n	n	n	u
Nc1ccc(Nc2nc(-c3cccs3)cs2)cc1	n	n	u	n	n
O=C1CCC(c2ccccc2)=NN1	n	n	n	n	u
O=C1C(NS(=O)(=O)c2ccc(Br)cc2)=C(N2CCCCC2)C(=O)c2ccccc21	n	n	12µM	n	9.3µM
COc1cccc(-c2nnc(NC(C)=O)o2)c1	n	n	n	n	n
CCCC1(c2ccccc2)NC(=O)N(CC(=O)Nc2ccccc2C(F)(F)F)C1=O (stereo not given)	n	n	n	n	n
COc1ccc(C(=O)Nc2ccc3c(c2)OCCO3)cc1	15.1	n	n	25.1µM	u
Cc1cccc(NC(=S)N2CCC(NC(=O)c3cccc(F)c3)CC2)c1	n	n	n	n	u
CC(C)=CCN1CCN(Cc2cnc(-c3ccccc3)s2)CC1CCO (stereo not given)	n	n	u	n	n
C=CCn1c(SCC(=O)Nc2ccc3c(c2)OCCO3)nc2cc(C(=O)O)ccc2c1=O	x	x	n	x	n
Cc1nc(NC(C)C)c2cnn(CCc3ccccc3)c2n1	19	n	x	n	n
SMILES	Cycloheximide cs	Shiga toxin inh	Pf growth 48h	LmPK inh	Pf growth 96h
CC(Oc1ccc(Br)cc1Br)C(=O)Nc1cccnc1Cl (stereo not given)	n	n	n	n	u
O=C(Nc1cccc2ccccc12)c1cn(-c2ccccc2)nc1-c1cccs1	n	n	n	n	n
Cc1nc(N)c(CC(Br)CBr)c(Cl)n1 (stereo not given)	n	n	0.074µM	n	u
O=C(CSc1nnc(-c2cccs2)n1CC1CCCO1)c1cc2ccccc2o1 (stereo not given)	n	n	n	n	11.7µM
COc1ccccc1CNS(=O)(=O)c1ccc(-n2cccn2)cc1	n	n	n	n	u
CCn1c2ccccc2c2cc(NS(=O)(=O)c3ccccc3C)ccc21	n	n	u	n	u
COc1ccc(Nc2nc(NC(C)(C)C)nc(N3CCCC3)n2)c(OC)c1	n	n	x	n	4.65µM
CCCC(C(=O)Nc1cccc(S(=O)(=O)N2CCCC2)c1)c1ccccc1 (stereo not given)	x	x	u	x	10.4µM
O=C(CCOc1ccccc1)Nc1ccc(Br)cc1	38	57	n	n	u
N#Cc1ccc(CSc2nc(N)cc(N)n2)cc1	7.9	n	n	n	n
CN(C)c1ccc(NC(=O)CSCc2nc3c(nnn3Cc3ccc(F)cc3)c(=O)[nH]2)cc1	n	n	n	u	8.3µM
Cc1ccc(-n2c(C(C)C)nc3oc4ccccc4c(=O)c3c2=O)cc1	29	63	n	n	n
COc1ccc(-n2ncc3c2CC(C)(C)CC3NC(=O)Cc2nonc2C)cc1 (stereo not given)	n	n	n	n	n

Bioassay records as filed in PubChem BioAssay.
